Inconclusive results are not listed. Unmarked numbers belong to inactive results. Activity calls are given as the source filed them. Calls come from the whole dose curve; as a rule, active = well fitted curve in the direction sought with a large enough effect; inconclusive = small, poorly fitted or top-dose-only effect, or another doubt; inactive = no such curve, though single readings can be large; an effect the other way counts as inactive or inconclusive.

Test [1] addresses Cytochrome P450 3A4 (Homo sapiens) (UniProt P08684). Put plainly: qHTS Assay for Inhibitors and Substrates of Cytochrome P450 3A4 (AID 884). Note: nearly all actives have a fitted effect of over 50% in size. Note: potency is the fitted concentration of half-maximal effect. A digest of the protocol:
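20 nM human CYP3A4 with 25 uM Luciferin-PPXE (at KM) in 200 mM KPO4, preincubated 10 min with compound; NADPH regeneration started a 60 min RT reaction. Luciferin detected by luminescence, normalized to 57 uM ketoconazole as full inhibition.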
(In general: qHTS replaces the single test concentration by a dilution series.)

The target in test [2] is Muscarinic acetylcholine receptor M1 (Rattus norvegicus) (UniProt P08482). Put plainly: qHTS Assay for Antagonists of Acetylcholine Muscarinic M1 Receptor: Kinetic Measurement of Intracellular Calcium Response (AID 943). Note: nearly all actives have a fitted effect of over 75% in size. Note: potency is the fitted concentration of half-maximal effect. A digest of the protocol: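 Intracellular calcium flux, recorded with Fluo-4 in a kinetic plate reader, served as signal; the response to carbachol at EC80 (100 nM final) was taken as maximal over minimal fluorescence after a 10 min compound pre-incubation in rat M1-CHO cells.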
Muscarinic acetylcholine receptor M1 (Rattus norvegicus), sequence (P08482 whole entry, looked up): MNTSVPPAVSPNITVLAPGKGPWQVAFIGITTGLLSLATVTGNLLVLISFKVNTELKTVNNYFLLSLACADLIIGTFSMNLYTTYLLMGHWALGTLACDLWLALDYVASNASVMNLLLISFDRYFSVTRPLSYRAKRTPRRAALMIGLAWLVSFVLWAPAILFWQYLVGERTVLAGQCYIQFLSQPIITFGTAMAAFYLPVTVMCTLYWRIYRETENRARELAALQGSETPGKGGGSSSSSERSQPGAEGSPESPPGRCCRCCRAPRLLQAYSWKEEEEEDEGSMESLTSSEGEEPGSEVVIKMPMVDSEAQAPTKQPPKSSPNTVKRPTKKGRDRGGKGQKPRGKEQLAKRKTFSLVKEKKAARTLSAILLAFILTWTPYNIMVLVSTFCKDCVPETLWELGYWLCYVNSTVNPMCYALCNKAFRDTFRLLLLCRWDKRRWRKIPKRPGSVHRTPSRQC

Test [3] addresses ATP-dependent 6-phosphofructokinase (Trypanosoma brucei brucei) (UniProt O15648). The experiment in a line: qHTS Assay to Find Inhibitors of T. brucei phosphofructokinase: hit validation (AID 492961).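 Note: luminescence reports ADP formed as PFK phosphorylates fructose-6-phosphate with ATP; % is set by controls: 0 for no effect and ±100 for the full control effect.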 A digest of the protocol:
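Compounds titrated; %activity normalized to 0x and 1x enzyme controls, curve-fitted. Readout: ADP-Glo luminescence after 45 min room-temperature reaction of 1.25 nM PFK, 0.1 mM ATP, 0.5 mM F6P, pH 8.0.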

Test [4] addresses Luciferin 4-monooxygenase (Photinus pyralis) (UniProt P08659). Put plainly: Biochemical firefly luciferase enzyme assay for NPC (AID 624030).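 Note: purified P. pyralis luciferase at 10 nM with luciferin and ATP substrate; 0% = DMSO and -100% = full luciferase inhibition by PTC124 control; nearly all actives have a fitted effect of over 70% in size.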 A digest of the protocol: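 Purified P. pyralis luciferase at 10 nM in 50 mM Tris Acetate (final), luminescence read within 5 minutes of enzyme addition to compounds. Activity normalised to PTC124 versus DMSO; concentration-response curves classed by r2, magnitude and activity.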

Test [5] is described as follows: qHTS profiling for inhibitors of Plasmodium falciparum proliferation (AID 504749).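 For activity, negative = inhibition: 0% = DMSO vehicle and full inhibition = artemisinin control.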 Note: nearly all actives have a fitted effect of over 60% in size. Note: potency is the fitted concentration of half-maximal effect. The settings on record: P. falciparum in erythrocytes, SYBR Green DNA, 72 h. A digest of the protocol: (§1)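 Readout was DNA-dye fluorescence from lysed cultures, ex 485/em 535 nm. Parasitized red cells had grown 72 h with compound; data scaled between 0.29 uM artemisinin and DMSO wells and corrected using vehicle-only plates.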

Test [6] relates to AS120. The description is as above. The settings on record: P. falciparum in erythrocytes, SYBR Green DNA, 72 h; series mostly up to 28.7 µM. A digest of the protocol: as §1
Test [7] deals with CP203. Described as above. Conditions: P. falciparum in erythrocytes, SYBR Green DNA, 72 h; series mostly up to 28.7 µM. In a few lines:
as §1

For test [8], the system named is CP238. Described as above. Conditions: P. falciparum in erythrocytes, SYBR Green DNA, 72 h; series mostly up to 28.7 µM. In a few lines: as §1
Test [9] deals with CP265. The test is described as above. Conditions: P. falciparum in erythrocytes, SYBR Green DNA, 72 h; series mostly up to 28.7 µM. A digest of the protocol:
as §1

The subject of test [10] is DIV30. The description is as above. The settings on record: P. falciparum in erythrocytes, SYBR Green DNA, 72 h; series mostly up to 28.7 µM. In a few lines: as §1
Test [11] has as its system ICS. The description is as above. The settings on record: P. falciparum in erythrocytes, SYBR Green DNA, 72 h; series mostly up to 28.7 µM. In a few lines:
as §1

Test [12] deals with P94_40. The test is described as above. Conditions: P. falciparum in erythrocytes, SYBR Green DNA, 72 h; series mostly up to 28.7 µM. A digest of the protocol: as §1
The subject of test [13] is TAB165. The description is as above. Conditions: P. falciparum in erythrocytes, SYBR Green DNA, 72 h; series mostly up to 28.7 µM. In a few lines:
as §1

For test [14], the system named is W2. Described as above. The settings on record: P. falciparum in erythrocytes, SYBR Green DNA, 72 h; series mostly up to 28.7 µM. In a few lines: as §1
The nature of test [15]: qHTS Assay for Identification of Small Molecule Antagonists for Thrombopoietin (TPO) Signaling Pathway (AID 918). Note: potency is the fitted concentration of half-maximal effect; nearly all actives have a fitted effect of over 60% in size. Conditions: TPO-dependent cell signaling reporter, antagonist mode. In a few lines: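 First, Ba/F3 reporter cells expressing human TPO receptor were held overnight without IL-3. Next, compound and 26 pM TPO were added. After 24 hrs incubation at 37 C, luciferase luminescence under the Glycoprotein IIb promoter was recorded.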

The test system of test [16] is ATS189. The experiment in a line: qHTS profiling for inhibitors of Plasmodium falciparum proliferation (AID 504749).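 For activity, negative = inhibition: 0% = DMSO vehicle and full inhibition = artemisinin control.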 Note: nearly all actives have a fitted effect of over 60% in size. Note: potency is the fitted concentration of half-maximal effect. Conditions: P. falciparum in erythrocytes, SYBR Green DNA, 72 h; series mostly up to 28.7 µM. In a few lines:
as §1

The subject of test [17] is CP192. Described as above. The settings on record: P. falciparum in erythrocytes, SYBR Green DNA, 72 h; series mostly up to 28.7 µM. A digest of the protocol: as §1
Test [18] concerns CP262. Described as above. The settings on record: P. falciparum in erythrocytes, SYBR Green DNA, 72 h; series mostly up to 28.7 µM. In a few lines:
as §1

Test [19] deals with ECU. The test is described as above. The settings on record: P. falciparum in erythrocytes, SYBR Green DNA, 72 h; series mostly up to 28.7 µM. In a few lines:
as §1

Test [20] concerns PC49. The test is described as above. Conditions: P. falciparum in erythrocytes, SYBR Green DNA, 72 h; series mostly up to 28.7 µM. A digest of the protocol: as §1

Luciferin 4-monooxygenase (Photinus pyralis), sequence (P08659 whole entry, looked up): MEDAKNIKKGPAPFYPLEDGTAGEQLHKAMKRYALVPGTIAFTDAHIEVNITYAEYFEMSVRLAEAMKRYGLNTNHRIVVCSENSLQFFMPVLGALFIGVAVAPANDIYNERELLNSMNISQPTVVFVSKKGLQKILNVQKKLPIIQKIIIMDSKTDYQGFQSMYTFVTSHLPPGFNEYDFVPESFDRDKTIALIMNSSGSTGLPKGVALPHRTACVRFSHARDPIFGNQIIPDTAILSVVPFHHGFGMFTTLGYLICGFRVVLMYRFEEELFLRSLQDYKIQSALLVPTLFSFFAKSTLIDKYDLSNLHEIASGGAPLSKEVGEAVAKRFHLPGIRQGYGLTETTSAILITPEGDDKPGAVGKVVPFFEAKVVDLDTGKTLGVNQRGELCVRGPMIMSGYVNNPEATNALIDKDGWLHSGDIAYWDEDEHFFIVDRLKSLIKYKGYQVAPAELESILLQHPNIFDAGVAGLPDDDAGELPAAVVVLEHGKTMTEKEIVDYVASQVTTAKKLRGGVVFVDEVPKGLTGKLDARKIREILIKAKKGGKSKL
Cytochrome P450 3A4 (Homo sapiens), sequence (P08684 whole entry, looked up): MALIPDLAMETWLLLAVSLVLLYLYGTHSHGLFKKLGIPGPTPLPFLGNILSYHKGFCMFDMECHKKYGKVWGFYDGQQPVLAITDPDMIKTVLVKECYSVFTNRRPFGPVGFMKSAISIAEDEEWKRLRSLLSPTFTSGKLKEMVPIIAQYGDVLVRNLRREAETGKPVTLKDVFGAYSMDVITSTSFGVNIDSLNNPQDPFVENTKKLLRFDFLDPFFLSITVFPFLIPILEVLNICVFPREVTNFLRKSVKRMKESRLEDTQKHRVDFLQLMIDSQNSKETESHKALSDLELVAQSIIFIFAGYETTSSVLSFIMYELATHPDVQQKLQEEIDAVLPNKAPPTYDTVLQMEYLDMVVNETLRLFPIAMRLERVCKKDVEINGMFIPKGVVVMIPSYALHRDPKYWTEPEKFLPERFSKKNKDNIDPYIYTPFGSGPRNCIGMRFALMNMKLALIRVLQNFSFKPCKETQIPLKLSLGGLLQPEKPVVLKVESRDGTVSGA
ATP-dependent 6-phosphofructokinase (Trypanosoma brucei brucei), sequence (O15648 whole entry, looked up): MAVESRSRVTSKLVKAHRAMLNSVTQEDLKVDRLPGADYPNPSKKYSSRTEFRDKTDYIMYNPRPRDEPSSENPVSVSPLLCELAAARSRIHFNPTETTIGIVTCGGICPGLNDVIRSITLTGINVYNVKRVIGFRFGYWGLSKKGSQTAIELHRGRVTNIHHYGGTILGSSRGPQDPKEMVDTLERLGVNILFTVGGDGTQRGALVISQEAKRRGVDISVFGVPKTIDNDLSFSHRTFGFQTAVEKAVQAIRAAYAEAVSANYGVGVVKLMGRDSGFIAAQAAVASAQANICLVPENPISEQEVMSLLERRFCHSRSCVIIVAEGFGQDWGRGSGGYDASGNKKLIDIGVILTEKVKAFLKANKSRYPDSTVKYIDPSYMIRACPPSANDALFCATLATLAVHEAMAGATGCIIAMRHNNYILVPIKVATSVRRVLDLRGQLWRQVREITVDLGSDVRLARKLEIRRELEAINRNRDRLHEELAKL

On to `O=C(Nc1ccccc1)N1CCC2(CC1)CCN(C(=O)c1ccco1)CC2`, for which the Potency result in [1] was “inactive”.
Consider `Nc1nc(Cl)nc2c1ncn2[C@@H]1O[C@@H](COP(=O)(O)OP(=O)(O)OP(=O)(O)O)[C@@H](O)[C@H]1O`, for which the Potency result in test [2] was “inactive”.
`C[C@H]1C[C@@H]2[C@H]3CCC4=CC(=O)C=C[C@@]4(C)[C@@]3(Cl)[C@@H](O)C[C@]2(C)[C@]1(OC(=O)c1ccco1)C(=O)CCl`: the molecule was classed as inactive in test [3] and in [4]. The Potency is 3.16 µM (active) in test [5] (parasite line B); 3.55 µM (active) in test [6]; 5.73 µM (active) in test [7]; 3.55 µM (active) in test [8]; 3.55 µM (active) in test [9]; 6.42 µM (active) in test [10]. The Potency in test [11] was 3.55 µM (active); in test [12], 3.55 µM (active); in test [13] it was 3.55 µM (active); in test [14], 3.61 µM (active).
As to `COc1cc2nc(N3CCN(C(=O)OCc4ccccc4)[C@H](C(=O)NC(C)(C)C)C3)nc(N)c2cc1OC`, the Potency in test [1] was 3.98 µM (active); in [15] it was 12.6 µM (active).
Regarding `Nc1ncnc2c1nc(Br)n2[C@@H]1O[C@H]2COP(=O)(O)O[C@@H]2[C@H]1O`, the Potency entry in [2] was “inactive”.
`O=S(=O)(NCCNC/C=C\c1ccc(Br)cc1)c1cccc2cnccc12`: in test [15], the Potency was 10 µM (active).
The same measure, in the same setting: to `CC(C)(C)[C@@]1(O)CCN2C[C@@H]3c4ccccc4CCc4cccc(c43)[C@@H]2C1` belongs 12.6 µM (active).
Consider `C[C@@H](CN1CCC(Cc2ccccc2)CC1)[C@H](O)c1ccc(O)cc1`, for which the Potency entry in test [1] was “inactive”. Besides, the Potency in test [2] is 5.62 µM (active).
On to `C[C@@H](COc1ccc(/C=C\c2ccccc2)cc1)[N+](C)(C)C`, for which, in test [2], the Potency is 4.47 µM (active).
As to `C=C(NC(=O)C(=C)NC(=O)c1csc(C2=N[C@@H]3c4csc(n4)[C@@H]4NC(=O)c5csc(n5)[C@@H]([C@](C)(O)[C@H](C)O)NC(=O)[C@@H]5CSC(=N5)/C(=C/C)NC(=O)[C@@H]([C@H](C)O)NC(=O)c5csc(n5)[C@]3(CC2)NC(=O)[C@@H](C)NC(=O)C(=C)NC(=O)[C@@H](C)NC(=O)[C@@H]([C@@H](C)CC)N[C@H]2C=Cc3c([C@H](C)O)cc(nc3[C@@H]2O)C(=O)O[C@H]4C)n1)C(N)=O`, the molecule was called inactive in test [3] and in test [4]. Besides, the Potency result in [16], in test [17], in test [18], in test [19] and in test [20] was “inactive” each time. In addition, the Potency was 3.16 µM (active) in test [11], 2.82 µM (active) in [13] and 1.61 µM (active) in test [14].
As to `O[C@H](CN1CCN(c2cccc(Cl)c2)CC1)C(c1ccccc1)c1ccccc1`, in test [1], the Potency result is “inactive”.
In the case of `C[C@@]12C(=O)OC(=O)[C@@]1(C)[C@H]1CC[C@@H]2O1`, the Potency in test [15] was 3.16 µM (active).
As to `COC(=O)[C@](C)(N)Cc1ccc(O)cc1`, the Potency result in test [1] is “inactive”.
As to `C(=C/c1ccccc1)/CN1CCN(C(c2ccccc2)c2ccccc2)CC1`, the call in test [3] and in test [4] was inactive. Besides, the activity, negative = inhibition in test [5] (at 12.8 µM (top of the series), parasite line A) was 1.36%. The Potency result in test [6], in [16], in test [17], in test [7], in [8] and in test [18] was “inactive” in each case. The Potency entry in [9], in test [10], in [19], in test [12], in test [20] and in [13] was “inactive” throughout. Also, the figures for the Potency in test [11] and in test [14] were 7.94 µM (active) and 5.1 µM (active), respectively.
`COc1c2c(nc3ccccc13)O[C@@H]([C@@](C)(O)CO)C2`: the Potency entry in test [2] was “inactive”.

The values are drawn from PubChem BioAssay (NCATS).
